Source: PubChem BioAssay (National Center for Advancing Translational Sciences (NCATS))
Gal4-VP16 FLuc – counter-screen for ROR gamma inhibitors: Gal4-VP16 reporter | Drosophila S2 Gal4-VP16 UAS-luciferase, luminescence, 20 h | Potency, µM (top dose mostly 53.6 µM), for inactives: top-dose activity, negative = inhibition, most hits filed as inhibitors | 310,000 compounds, 3.5% hits | AID 2546;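 also: Gal4-VP16 expression switched on by copper sulfate through the metallothionein promoter; % is scaled to controls: 0 for no effect and ±100 for the full control effect; nearly all actives have a fitted effect of over 50% in size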
S2 tox – cell viability loss in ATXN counter-screen. AID 651635. S2 cells (HEK-293 line with an ATXN2-luciferase reporter) viability, CellTiter-Fluor protease fluorescence, 24 h. 400,000 compounds, 0.49% hits. Potency, µM (titrated, usually from 56.7 µM), hits mostly cytotoxic; also: nearly all actives have a fitted effect of over 40% in size
TGFb inhibitor – TGF-b pathway inhibition; HepG2 CAGA-GFP TGF-b/SMAD3 reporter, GFP fluorescence, 18 h; TGF-beta stimulated, 500 pg/mL final; Potency, µM (highest dose often 46.1 µM), for the others: top-dose activity, negative = inhibition, actives largely listed as inhibitors; 410,000 compounds, 1.2% hits; AID 588855; also: % is scaled to controls: 0 for no effect and ±100 for the full control effect; nearly all actives have a fitted effect of over 65% in size
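Cell-based qHTS in HEPG2 carrying a CAGA-GFP Smad reporter; compounds added before 500 pg/mL final TGF-beta, 18 h incubation at 37 degrees C, GFP fluorescence quantified per cell by imaging cytometry.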
HepG2 tox-1 – HepG2 cytotoxicity, counter-screen for TGF-b inhibitors; Potency, µM (highest dose often 46.1 µM), for inactives: top-dose activity change, negative = cytotoxicity, usual class: cytotoxic; 410,000 compounds, 0.76% hits; HepG2 CAGA-GFP viability, ATP luminescence, 18 h; AID 588856
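CellTiter-Glo luminescence gave cytotoxicity after 18 hours at 37 degrees C. The cells were HepG2 CAGA-GFP in 1% FBS DMEM, stimulated with 500 pg/mL TGF-beta after compound addition. %Activity was normalised to no-cell wells (complete cell-killing) and DMSO (no toxicity), and curves were fitted and classified.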
RORg inh – blocks mouse ROR gamma transcriptional activity; Drosophila S2 Gal4-RORgamma UAS-luciferase reporter, 20 h; AID 2551; 310,000 compounds, 5.4% hits; Potency, µM (highest dose often 53.6 µM), for inactives: top-dose activity change, negative = inhibition, usual class: inhibitors; also: % is scaled to controls: 0 for no effect and ±100 for the full control effect; nearly all actives have a fitted effect of over 60% in size
Target sequence (P51450 whole entry, looked up, the tested form may be a part): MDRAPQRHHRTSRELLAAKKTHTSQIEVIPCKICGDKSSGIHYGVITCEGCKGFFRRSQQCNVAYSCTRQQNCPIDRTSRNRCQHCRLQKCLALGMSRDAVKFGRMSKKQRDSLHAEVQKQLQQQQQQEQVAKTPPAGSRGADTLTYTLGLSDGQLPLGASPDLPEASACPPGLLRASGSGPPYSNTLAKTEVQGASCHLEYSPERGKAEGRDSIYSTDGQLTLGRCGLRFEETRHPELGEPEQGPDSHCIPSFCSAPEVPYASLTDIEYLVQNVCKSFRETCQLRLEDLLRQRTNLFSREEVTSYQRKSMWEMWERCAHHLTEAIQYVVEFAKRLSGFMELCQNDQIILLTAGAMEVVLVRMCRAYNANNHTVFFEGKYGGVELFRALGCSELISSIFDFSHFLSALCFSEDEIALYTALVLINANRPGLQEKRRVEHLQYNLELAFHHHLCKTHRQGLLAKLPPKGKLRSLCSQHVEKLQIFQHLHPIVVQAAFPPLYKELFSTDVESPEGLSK
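Using a luciferase readout, inhibitors were identified by reduced reporter activity in Drosophila cells coexpressing a copper-inducible Gal4–ROR gamma fusion and UAS-driven Photinus luciferase, incubated 20 hr after 700 uM copper sulfate.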
ATXN2 expr inh – reduces ATXN2 reporter expression in HEK-293 cells; AID 1745845; HEK-293 ATXN2-luciferase reporter, luminescence, 24 h; 360,000 compounds, 0.72% hits; Potency, µM (doses to about 57 µM), without a hit: at the highest dose activity change, negative = inhibition, usual class: inhibitors; also: % is scaled to controls: 0 for no effect and ±100 for the full control effect; nearly all actives have a fitted effect of over 55% in size
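qHTS (up to 57 uM final) was run with 24 h compound exposure of reporter cells at 37 °C. Each well was multiplexed: SteadyGlo luminescence measured ATXN2-luciferase expression after a fluorogenic Gly-Phe-AFC viability readout (25 uM final).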
TGFb CAGA inh – confirmation of TGF-b signaling inhibitors in HepG2 reporter cells | shares compounds with TGFb inhibitor | Potency, µM (highest dose often 46.1 µM), inactives show at the highest dose activity, negative = inhibition, most hits filed as inhibitors | HepG2 CAGA-GFP TGF-b reporter, GFP fluorescence, 18 h; cells stimulated with TGF-beta, 500 pg/mL | 1,600 compounds, 63% hits; also: % is scaled to controls: 0 for no effect and ±100 for the full control effect; nearly all actives have a fitted effect of over 65% in size
HepG2 tox-2 – HepG2 cytotoxicity, TGF-b inhibitor counterscreen; shares compounds with TGFb inhibitor; HepG2 CAGA-GFP viability, ATP luminescence, 18 h; cells stimulated with TGF-beta, 500 pg/mL; Potency, µM (series often up to 46.1 µM), without a hit: top-dose activity, negative = cytotoxicity, hits mostly inhibitors; 1,600 compounds, 27% hits; AID 720535; also: % is scaled to controls: 0 for no effect and ±100 for the full control effect; nearly all actives have a fitted effect of over 70% in size
TGFb CCL64 inh – blocks TGF-b signaling in CCL64 reporter cells | shares compounds with TGFb inhibitor | CCL64 CAGA-GFP reporter, TGF-b stimulated, GFP fluorescence, 18 h | Potency, µM (top dose mostly 46.1 µM), inactives show at the highest dose activity, negative = inhibition, actives largely listed as inhibitors | 1,600 compounds, 41% hits; also: nearly all actives have a fitted effect of over 65% in size
TGFb COP inh – TGF-b inhibition validated with COP promoter; shares compounds with TGFb inhibitor; HepG2 COP-GFP TGF-b reporter, GFP fluorescence, 18 h; cells stimulated by added recombinant TGF-beta; Potency, µM (titrated, usually from 46.1 µM), without a hit: at the highest dose activity, negative = inhibition, actives largely listed as inhibitors; 1,600 compounds, 3% hits; AID 720537; also: nearly all actives have a fitted effect of over 70% in size
* marks the source's active call; other numbers are inactive results; i = inactive; ? = inconclusive; / = no result given. Only some compounds are listed: those with a hit (about 6.3% of all), similar ones and a draw of the others. Calls follow the shape of the dose curve; as a rule, active = well fitted curve in the direction sought with a large enough effect; inconclusive = small, poorly fitted or top-dose-only effect, or another doubt; inactive = no such curve, though single readings can be large; an effect the other way counts as inactive or inconclusive. Potency is read from the fitted curve at half-maximal effect.

SMILES | Gal4-VP16 FLuc | S2 tox | TGFb inhibitor | HepG2 tox-1 | RORg inh | ATXN2 expr inh | TGFb CAGA inh | HepG2 tox-2 | TGFb CCL64 inh | TGFb COP inh
CC(=O)O[C@@H](C[C@@H](C)C1=C2C[C@H](O)C3[C@@]4(C)CCC(=O)C(C)(C)C4CC[C@]3(C)[C@@]2(C)CC1)[C@H]1OC1(C)C (some centres not stated) | / | 35µM* | 11µM* | -24% | / | ? | 13µM* | ? | ? | 52%
Cc1ccc(SCCNC(=O)c2ccc(C)c(S(=O)(=O)Nc3cccc(C)c3)c2)cc1 | -7% | ? | 13µM* | -2% | ? | ? | ? | ? | ? | 52%
O=C(CS(=O)(=O)c1cccc2nsnc12)N1CCN(c2cccc(C(F)(F)F)c2)CC1 | / | i | -16% | -21% | / | -22% | / | / | / | /
O=[N+]([O-])c1cccc2nc3ccccc3c(NCCCn3ccnc3[N+](=O)[O-])c12 | / | ? | 0.11µM* | -5% | / | 0.27µM* | 0.1µM* | 0.21µM* | 0.16µM* | 24%
CCN1CCN(c2ccc(S(=O)(=O)N3CCCCC3)cc2NC(=O)c2ccc([N+](=O)[O-])o2)CC1 | / | / | 7.9µM* | -106% | / | ? | 10µM* | 21µM* | 16µM* | ?
CCn1c2ccccc2c2cc(NC(=O)c3cc(OC)c(OC)c(OC)c3)ccc21 | -12% | ? | 0.79µM* | 11% | -1% | -3% | 0.37µM* | -29% | 1.3µM* | 16%
CC(C)c1nnc(NC(=O)C2CCN(C(=O)C(C)(C)C)CC2)s1 | / | / | -11% | -40% | / | / | / | / | / | /
N#Cc1ccc(C(=O)NC(=S)N2CCOCC2)cc1 | / | i | -20% | -9% | / | / | / | / | / | /
Cc1nc(-c2ccc(S(=O)(=O)N3CCCN(CCc4ccccc4)CC3)s2)cs1 | ? | i | 8.9µM* | -19% | -3% | -10% | 8.2µM* | ? | ? | 65%
CCC(=O)N1CCN(c2ccc(NC(=O)c3ccc([N+](=O)[O-])o3)cc2Cl)CC1 | -11% | ? | 7.9µM* | -87% | 10µM* | ? | 3.7µM* | 9.2µM* | 21µM* | -15%
COc1ccc(C2NC(=O)N(C)C3=C2C(=O)N(c2ccccc2)C3)cc1 (configuration not stated) | / | i | 8% | -4% | / | 7% | / | / | / | /
O=C(NCc1cccnc1)c1cc(Sc2cccc(Cl)c2)nc2ccccc12 | 0% | i | 11µM* | -14% | ? | -19% | ? | -29% | ? | 27%
COc1ccc(Cc2nnc(NS(=O)(=O)c3ccc([N+](=O)[O-])cc3)s2)cc1 | 9% | i | 6% | -4% | 3% | -8% | / | / | / | /
